Assay outcomes as filed in PubChem BioAssay.
Rows were chosen to be rich in hits. Some 32% of all compounds tested hit in one or more screens of this group.
PostGolgi yeast – phenotypic screen on post-Golgi transport, primary screen. post-Golgi transport phenotypic cell assay. inhibition, % at 10 µM. actives 0.9% (n = 98,000). AID 739, 2007;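 also: yeast cells grown in 1536-well plates; yeast grown about 18 h at 30C before absorbance read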
CYP2C19 inh – blockers of cytochrome P450 2C19 activity – biochemical, luminescence, ADME assay, primary screen; CYP2C19 Supersomes, luciferin-H EGE luminescence, 30 min; inhibition, % at 5 µM; actives 21% (n = 96,000); AID 778, 2007;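 active = CYP2C19 inhibition above a set limit at 5 µM in the primary screen, cut at about 50% in these data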;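 also: plate controls were negative control wells for no effect and 2.5 mM tranylcypromine positive control for full effect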
PostGolgi ctrl – growth inhibition of yeast control strain, primary screen, counter-screen for post-Golgi transport modulator project. inhibition, % at 10 µM. actives 5% (n = 98,000). AID 738, 2007. efflux-deficient yeast background strain, growth absorbance A615, 16 h
CYP2C9 act – human CYP2C9 activators, primary screen, biochemical, luminescence; Cytochrome P450 2C9 (Homo sapiens), P11712; recombinant CYP2C9, luciferin-H conversion; active compounds read high; factor 1 = untreated enzyme, 0 = blocked; activation factor at 5 µM; actives 1.4% (n = 96,000); AID 1024, 2008;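 active = activation factor of 2 or more for CYP2C9 at a 5 µM dose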;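 also: 0 = sulfaphenazole-blocked wells and 1 = vehicle-only wells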
Target sequence (P11712 whole entry, looked up): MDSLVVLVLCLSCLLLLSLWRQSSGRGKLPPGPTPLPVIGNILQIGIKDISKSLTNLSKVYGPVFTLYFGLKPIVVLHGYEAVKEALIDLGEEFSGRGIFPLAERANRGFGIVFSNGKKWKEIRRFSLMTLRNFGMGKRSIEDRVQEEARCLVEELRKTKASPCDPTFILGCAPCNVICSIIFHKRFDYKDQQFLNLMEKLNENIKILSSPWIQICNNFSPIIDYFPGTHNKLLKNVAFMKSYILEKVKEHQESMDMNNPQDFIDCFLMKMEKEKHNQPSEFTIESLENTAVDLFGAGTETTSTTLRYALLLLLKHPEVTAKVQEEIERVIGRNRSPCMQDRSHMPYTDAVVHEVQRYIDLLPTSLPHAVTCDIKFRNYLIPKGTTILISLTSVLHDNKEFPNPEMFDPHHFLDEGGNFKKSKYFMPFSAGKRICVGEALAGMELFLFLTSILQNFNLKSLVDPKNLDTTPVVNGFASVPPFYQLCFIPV
CYP2C19 act – human CYP2C19 activators, primary screen, biochemical, luminescence; activation factor at 5 µM; Cytochrome P450 2C19 (Homo sapiens), P33261; recombinant CYP2C19, luciferin-H EGE luminescence; active compounds read high; 0 = fully inhibited enzyme, 1 = untreated enzyme; 96,000 tested, under 10 active;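 active = activation factor of at least 2 at 5 µM in the primary screen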;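 also: 0 = wells with 2.5 mM tranylcypromine and 1 = vehicle-only wells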
CYP2C9 inhib – blockers of cytochrome P450 2C9 activity – biochemical, luminescence, ADME assay, primary screen; CYP2C9 Supersomes, luciferin-H conversion; AID 777, 2007; actives 20% (n = 96,000); inhibition, % at 5 µM;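 active = blocking of liver enzyme CYP2C9 beyond about 50% at 5 µM, limit read from the data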
* hit, by the source's call; / = no result shown. Rule as the data show it, unless noted: active = inhibition above about 30%; inactive = the rest.

SMILES	PostGolgi yeast	CYP2C19 inh	PostGolgi ctrl	CYP2C9 act	CYP2C19 act	CYP2C9 inhib
Cc1nc2cc(CC(=O)O)ccc2o1	0.2	-8.0	14.3	1	1.1	-4.8
CC(C)(C)N(Cc1ccccc1)C(=O)CSc1nc2ccccc2c(=O)[nH]1	2.0	65.9*	25.9	0.2	0.3	82.3*
CN(C)c1ccc(-c2nn3c(-c4ccc(Cl)cc4)nnc3s2)cc1	5.7	19.8	7.0	0.7	0.8	31.2
Cn1cnnc1SCc1ccc(C#N)cc1	23.6	-3.8	-9.9	1.4	1	-36.4
COc1ccc(NC(=O)CSC2=C(C#N)C(c3ccco3)C3=C(CCCC3=O)N2)c(OC)c1 (centres undefined)	-0.3	92.7*	3.5	0.1	0.1	85.1*
Cc1cccc2cc(C#N)c(NCCNS(=O)(=O)c3ccc4c(c3)OCCO4)nc12	6.9	53.1*	24.7	0.4	0.5	56.9*
FC(F)(F)c1cc(-c2cccs2)n[nH]1	-4.7	37.6	5.9	0.9	0.6	9.1
Cc1cccc(CSc2cccc3cccnc23)c1	-8.5	45.9	1.1	1.4	0.5	-38.9
CSCCC(NS(=O)(=O)c1ccc2c(c1)oc(=O)n2C)C(=O)NC1CCC(C)CC1 (centres undefined)	-1.8	5.8	5.9	0.8	0.9	15.2
CCC(=O)Nc1ccccc1C(=O)NC1CCCCC1	-7.4	31.7	6.5	1.6	0.7	-60.0
CCn1c(C)nc2cc(S(=O)(=O)C(F)(F)C(F)C(F)(F)F)ccc21 (centres undefined)	-1.0	16.4	27.8	1	0.8	-0.4
O=C(Oc1nsnc1N1CCOCC1)N1CCOCC1	5.2	-9.0	-3.7	1.1	1.1	-9.1
CCOC(=O)N1CCC(Nc2ccc3nnc(-c4ccccc4)n3n2)CC1	-14.7	96.3*	9.9	0.1	0	92.9*
COc1ccccc1OCCCn1c(C)c(C#N)c2ccccc21	3.6	29.4	29.8	0.2	0.7	78.1*
CC12CCC(C(=O)Nc3cccc4ccccc34)(C1Br)C2(C)C (centres undefined)	-3.4	29.4	40.0*	0.8	0.7	17.5
Cc1cc(=O)n(C)c(=O)n1CCCCCOc1cccc([N+](=O)[O-])c1	25.6	33.8	-9.9	1	0.7	-3.9
Cc1nnc(SCc2c(Cl)cccc2Cl)s1	-6.8	59.3*	3.2	0.9	0.4	5.6
Cc1ccc(S(=O)(=O)N2CCOCC2)cc1C(=O)N1c2ccccc2Sc2ccccc21	21.5	14.3	19.3	0.4	0.9	61.3*
CC12COC3(C(=O)Nc4nccs4)CC1CCC32C (centres undefined)	3.5	59.6*	0.2	1	0.4	4.9
CC1CN(c2cc(-c3ccccc3)c3ccccc3n2)CC(C)O1 (centres undefined)	13.2	24.2	25.0	0.9	0.8	14.1
COc1ccc(CCNC(=O)C2CCN(S(=O)(=O)N3CC(C)CC(C)C3)CC2)cc1OC (centres undefined)	-0.3	-1.0	-7.1	0.9	1	14.3
COc1cc(OC)c(NC(=S)Nc2cccc(C(C)=O)c2)cc1Cl	-3.6	54.3*	5.2	0.7	0.5	34.2
CC1(C)N=C(c2cccs2)C(C)(C)N1O	-3.9	5.9	8.2	0.9	0.9	8.0
Cc1nn(C)cc1C=NCCOCc1ccccc1	11.9	-5.6	4.8	1.1	1.1	-8.0
COc1cc(NC(=O)C2CCC(CNc3c(N4CCCCC4)c(=O)c3=O)CC2)cc(OC)c1 (centres undefined)	-11.0	57.6*	3.5	0.4	0.4	62.0*
SMILES	PostGolgi yeast	CYP2C19 inh	PostGolgi ctrl	CYP2C9 act	CYP2C19 act	CYP2C9 inhib
CCCC(=O)N1CCN(c2ccc(NC(=S)NC(=O)CC)cc2)CC1	-9.4	51.2*	-5.0	0.6	0.5	35.6
CCOC(=O)c1cc2n(c1/N=C/N(C)C)-c1ccccc1C2=O	-7.7	21.9	22.4	0.4	0.8	61.9*
O=C(/C=C/c1ccccc1)NNC(=O)c1cccnc1	1.0	4.7	-7.0	0.9	1	12.8
CCSc1nc2cc(OC)c(OC)cc2c(=O)n1CC	-2.2	35.7	23.8	0.5	0.6	51.8*
CCCCn1c(N)c(-c2nc3ccccc3s2)c2c([N+](=O)[O-])nn(CC)c(=O)c21	7.0	-14.7	-1.3	0.3	1.1	67.9*
CCOC(=O)C1CCN(C(=O)C2CCCCC2)CC1	1.2	17.9	10.3	0.9	0.8	8.0
